Tests used:
Conditions in all cases: Compound Concentration (nM):1000
[1] = system: T1, AMPK-alpha1
T1 construct: gene PRKAA1

[2] = system: T2, AMPK-alpha2
T2 construct: gene PRKAA2

[3] = system: ANKK1
[4] = system: T3, ARK5
T3 construct: gene NUAK1

[5] = system: T4, ASK1
T4 construct: gene MAP3K5

[6] = system: T5, ASK2
T5 construct: gene MAP3K6

[7] = system: AURKA
[8] = system: AURKB
[9] = system: AURKC
[10] = system: AXL
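Also: KINOMEscan scanMAX binding as percent activity remaining versus control; lower means stronger binding.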

Row | Structure (SMILES) | Percent Control [1] [%] | Percent Control [2] [%] | Percent Control [3] [%] | Percent Control [4] [%] | Percent Control [5] [%] | Percent Control [6] [%] | Percent Control [7] [%] | Percent Control [8] [%] | Percent Control [9] [%] | Percent Control [10] [%]
1 | CC1=C(C(=O)Nc2ccc3[nH]ncc3c2)C(c2ccc3ccccc3c2)CC(=O)N1 (stereo not shown) [GSK270822A] | 76 | 81 | 100 | 81 | 98 | 84 | 39 | 49 | 62 | 91
2 | CN(C)CCNC(=O)Nc1ccc(N(C)c2ccnc(Nc3ccc(CS(C)(=O)=O)cc3)n2)cc1.Cl [GW830900A] | 87 | 74 | 88 | 48 | 100 | 80 | 8.8 | 4.4 | 4.5 | 58
3 | COc1cc2ncnc(Nc3ccc4c(cnn4Cc4ccccc4)c3)c2cc1OC.Cl [GW282449A] | 100 | 100 | 88 | 100 | 100 | 74 | 100 | 100 | 87 | 89
4 | O=C1Nc2ccc(C(=O)c3ccco3)cc2C1=Cc1cc(Cl)c(O)c(Cl)c1 [GW406108X] | 90 | 94 | 9.2 | 100 | 100 | 72 | 35 | 22 | 58 | 100
5 | CCS(=O)(=O)c1ccc(OC)c(Nc2ncc(-c3cccc(F)c3)o2)c1 [GW621970X] | 100 | 91 | 100 | 100 | 100 | 75 | 100 | 89 | 100 | 97
6 | NS(=O)(=O)c1ccc(N/N=C2\C(=O)Nc3ccc(-c4cnco4)cc32)cc1 [GW276655] | 95 | 100 | 65 | 100 | 100 | 85 | 70 | 66 | 65 | 100
7 | COc1ccccc1-c1cc(/C=C2\C(=O)Nc3ncc(Br)cc32)cc(Br)c1O [GW442130X] | 100 | 94 | 100 | 100 | 98 | 100 | 25 | 48 | 80 | 92
8 | COc1cc(/C=N/Nc2ncnc3[nH]ncc23)ccc1O [GW578748X] | 79 | 54 | 21 | 100 | 100 | 75 | 41 | 56 | 58 | 65
9 | Cl.c1ccc(Cc2nc3ccc(Nc4ncnc5ccccc45)cc3[nH]2)cc1 [GR269666A] | 100 | 100 | 94 | 100 | 100 | 77 | 100 | 100 | 100 | 100
10 | CCn1c(-c2nonc2N)nc2c(C#CC(C)(C)O)nc(OCCNC)cc21.Cl [GSK949675] | 100 | 100 | 100 | 100 | 95 | 100 | 90 | 100 | 100 | 100
11 | COc1ccc2c(-c3ccnc(Nc4cccc(OC(F)(F)F)c4)n3)cnn2n1 [GW810372X] | 100 | 100 | 89 | 100 | 100 | 78 | 100 | 100 | 57 | 87
12 | NS(=O)(=O)c1ccc(Nc2ncc(-c3ccccc3)o2)cc1 [GW572399X] | 100 | 95 | 82 | 100 | 100 | 77 | 100 | 43 | 100 | 100
13 | COc1cccc(-n2ncc3c(N/N=C/c4ccncc4)ncnc32)c1 [GW784752X] | 100 | 86 | 79 | 96 | 100 | 62 | 69 | 89 | 94 | 100
14 | Nc1ncnc2occ(-c3ccc(NC(=O)Nc4cc(C(F)(F)F)ccc4F)cc3)c12 [GW770249X] | 100 | 86 | 32 | 100 | 100 | 80 | 66 | 5.7 | 35 | 0
15 | CCc1ccc(Oc2nccc(-c3c(-c4ccc(F)cc4)ncn3C3CCNCC3)n2)cc1 [SB-242719] | 100 | 99 | 83 | 100 | 84 | 66 | 81 | 100 | 98 | 100
16 | O=C(Nc1n[nH]c2nc(-c3ccc(O)cc3)c(Br)cc12)C1CC1 [SB-725317] | 100 | 100 | 100 | 100 | 100 | 100 | 100 | 91 | 59 | 100
17 | C[C@@H](Oc1cc(-n2cnc3ccc(OC4CCN(C)CC4)cc32)sc1C(N)=O)c1ccccc1Cl [GSK579289A] | 45 | 100 | 63 | 19 | 99 | 66 | 76 | 94 | 65 | 67
18 | NS(=O)(=O)c1ccc(N/N=C2\C(=O)Nc3ccc(C(=O)NCc4ccncc4)cc32)cc1 [GW300657X] | 78 | 83 | 27 | 86 | 100 | 70 | 57 | 59 | 76 | 95
19 | NS(=O)(=O)c1ccc(N/N=C2\C(=O)Nc3ccc(C(=O)NCCc4c[nH]cn4)cc32)cc1 [GW300660X] | 100 | 100 | 59 | 80 | 100 | 65 | 72 | 55 | 99 | 100
20 | COc1cccc(-c2c[nH]c3c(N/N=C/c4ccncc4)ncnc23)c1 [GW814408X] | 100 | 85 | 100 | 100 | 100 | 100 | 82 | 75 | 48 | 71

Row | Structure (SMILES) | Percent Control [1] [%] | Percent Control [2] [%] | Percent Control [3] [%] | Percent Control [4] [%] | Percent Control [5] [%] | Percent Control [6] [%] | Percent Control [7] [%] | Percent Control [8] [%] | Percent Control [9] [%] | Percent Control [10] [%]
21 | CCS(=O)(=O)c1ccc(OC)c(Nc2ncc(-c3cccc(OC)c3)o2)c1 [GW580509X] | 100 | 100 | 95 | 100 | 100 | 85 | 88 | 83 | 100 | 95
22 | NS(=O)(=O)c1ccc(N/N=C2\C(=O)Nc3ccc(Cl)cc32)cc1 [GW280670X] | 100 | 88 | 97 | 100 | 100 | 91 | 91 | 100 | 100 | 100
23 | Cl.O=C(O[C@H]1CN[C@H](C#Cc2cc3ncnc(Nc4ccc5c(cnn5Cc5ccccc5)c4)c3s2)C1)N1CCOCC1 [GSK200398A] | 100 | 92 | 100 | 91 | 100 | 88 | 71 | 84 | 100 | 100
24 | COc1cc(C)c(N(C)C(=O)CN(C)C)cc1Nc1nc(Nc2cccc(F)c2C(N)=O)c2cc[nH]c2n1 [GSK2219385] | 100 | 100 | 94 | 86 | 100 | 70 | 85 | 93 | 90 | 76
25 | Cc1cc(O)cc(C)c1/C=C/c1cncc(C(N)=O)c1 [GW435821X] | 100 | 83 | 85 | 100 | 100 | 79 | 85 | 100 | 100 | 100
26 | COc1ccc2[nH]c3c4[nH]c5ccc(OC)cc5c4c4c(c3c2c1)C(=O)NC4=O [GW296115X] | 44 | 54 | 71 | 25 | 83 | 86 | 57 | 16 | 17 | 30
27 | COc1ccc2cc(-c3c(-c4ccncc4)nc(-c4ccc(S(C)(=O)=O)cc4C)n3C)ccc2c1 [SB-633825] | 53 | 90 | 100 | 100 | 83 | 74 | 87 | 66 | 85 | 88
28 | C/C(Nc1ccc(S(N)(=O)=O)cc1)=C1/C(=O)Nc2ccccc21 [GW335962X] | 78 | 87 | 50 | 100 | 100 | 69 | 66 | 16 | 71 | 73
29 | Cl.O=S1CCN(Cc2ccc(-c3ccc4ncnc(Nc5ccc(OCc6ccccc6)c(F)c5)c4c3)o2)CC1 [GW576924A] | 100 | 100 | 88 | 100 | 100 | 69 | 100 | 100 | 100 | 100
30 | CN1CCN(C(=O)c2ccc(NC(=O)Nc3ccc(N(C)c4ccnc(Nc5ccc(CS(C)(=O)=O)cc5)n4)cc3)cc2)CC1.Cl [GW830263A] | 82 | 87 | 28 | 78 | 100 | 67 | 0 | 0.4 | 0.2 | 9.7
31 | Cl.O=C(Nc1ccc(Oc2ccc3[nH]c(NC(=O)c4ccccc4)nc3c2)cc1)Nc1cc(C(F)(F)F)ccc1F [GW709042A] | 56 | 100 | 95 | 100 | 100 | 80 | 82 | 61 | 37 | 0
32 | COc1ccc(COc2ccc(Cc3cnc(N)nc3N)cc2OC)cc1 [GW632580X] | 89 | 99 | 81 | 100 | 80 | 85 | 76 | 100 | 100 | 100
33 | COC(=O)Nc1nc2ccc(Oc3ccc(NC(=O)Nc4cc(C(F)(F)F)ccc4F)cc3)cc2s1.Cl [GW693917A] | 69 | 82 | 85 | 100 | 100 | 64 | 71 | 13 | 50 | 6
34 | COc1cc(C=NNc2ncnc3c2cnn3-c2ccccc2)ccc1O [GW513184X] | 100 | 100 | 48 | 84 | 100 | 100 | 33 | 96 | 59 | 60
35 | Cl.O=C(Nc1ccc(Oc2ccc3[nH]c(NC(=O)c4ccco4)nc3c2)cc1)Nc1cc(C(F)(F)F)ccc1F [GW683134A] | 67 | 82 | 100 | 100 | 100 | 93 | 98 | 13 | 56 | 0
36 | CC(C)COC(=O)c1ccc2c(c1)/C(=C/Nc1ccc(S(N)(=O)=O)cc1)C(=O)N2 [GW416981X] | 100 | 92 | 44 | 97 | 100 | 85 | 66 | 65 | 35 | 100
37 | CC1=C(C(=O)Nc2ccc3[nH]ncc3c2)C(c2ccc(Cl)c(Cl)c2)CC(=O)N1 (stereo not shown) [GSK299115A] | 67 | 97 | 100 | 85 | 98 | 82 | 45 | 60 | 56 | 100
38 | COc1cc2ncn(-c3cc(O[C@H](C)c4ccccc4Cl)c(C(N)=O)s3)c2cc1OC [GSK237701A] | 54 | 100 | 100 | 29 | 100 | 97 | 87 | 38 | 74 | 50
39 | COc1cc(N2CCN(C(C)C)CC2)ccc1Nc1nc(Nc2ccc(F)cc2C(=O)NC[C@@H](O)CO)c2cc[nH]c2n1 [GSK1392956A] | 100 | 100 | 92 | 67 | 100 | 73 | 95 | 91 | 90 | 46
40 | CN(C)c1cc2c(Nc3ccc4c(cnn4Cc4ccccc4)c3)ncnc2cn1 [GW282974X] | 90 | 100 | 100 | 100 | 100 | 73 | 74 | 100 | 92 | 98

Reference: paper PMC7826789 (International Journal of Molecular Sciences, 2021)
